Laboratory results from PubChem BioAssay AID1159580 (chemical genetic matrix, 2015).
The whole screen tested about 5,500 compounds, of which about 2,000 (36%) were called active. Not shown: some 18% with an inconclusive outcome. Rule as the data show it: active = normalized growth mostly below about 0.91 (no sharp cut-off); inconclusive = no clear call, values can overlap the other calls; inactive = mostly above about 0.92. Some of the results follow.

Experiment: chemical genetic growth profiling, strain panel (AID 1159580);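 also: tested at 20 µM; growth read once vehicle control cultures reached saturation at 30 °C; 1 = growth at the plate median or of vehicle wells; lower values mean less growth of the strain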
Settings: S. cerevisiae deletion strains, growth OD

Measured: normalized growth

COc1c(-c2coc3cc4c(cc3c2=O)CC(OC(C)=O)C(C)(C)O4)ccc2c1C=CC(C)(C)O2 (stereo not given)
inactive: locus YAL021C, strain ccr4, hits give low values 1.01 | locus YAL026C, strain drs2, hits give low values 1.04 | locus YAL030W, strain snc1, hits give low values 1.03 | locus YBL061C, strain skt5, hits give low values 1.02 | locus YBR009C, strain hhf1, hits give low values 1.02 | locus YBR023C, strain chs3, hits give low values 1.03 | locus YBR171W, strain sec66, hits give low values 1.05 | locus YBR231C, strain swc5, hits give low values 1.05 | locus YBR279W, strain paf1, hits give low values 1.03 | locus YCL011C, strain gbp2, hits give low values 1.04 | locus YCL016C, strain dcc1, hits give low values 1.03 | locus YCL061C, strain MRC1, hits give low values 1.03 | locus YCL069W, strain vba3, hits give low values 1.04 | locus YCR088W, strain abp1, hits give low values 1.04 | locus YDL005C, strain med2, hits give low values 1.04 | locus YDL040C, strain nat1, hits give low values 1.03 | locus YDR001C, strain nth1, hits give low values 1.03 | locus YDR069C, strain doa4, hits give low values 1.03 | locus YDR137W, strain rgp1, hits give low values 1.08 | locus YDR159W, strain sac3, hits give low values 1.05 | locus YDR195W, strain ref2 1.05 | locus YDR297W, strain sur2, hits give low values 1.03 | locus YDR334W, strain swr1, hits give low values 1.03 | locus YDR335W, strain msn5, hits give low values 1.03 | locus YDR392W, strain spt3, hits give low values 0.945 | locus YEL003W, strain gim4, hits give low values 1.03 | locus YEL037C, strain rad23, hits give low values 1.02 | locus YEL061C, strain CIN8 (second series), hits give low values 1.04 | locus YER015W, strain faa2, hits give low values 1.03 | locus YER016W, strain bim1, hits give low values 1.03 | locus YER111C, strain swi4, hits give low values 1.02 | locus YER155C, strain BEM2 (second series), hits give low values 1.03 | locus YFR010W, strain ubp6, hits give low values 1.03 | locus YGL167C, strain pmr1, hits give low values 1.03 | locus YGL173C, strain kem1, hits give low values 1.03 | locus YGL227W, strain vid30, hits give low values 1.04 | locus YGL240W, strain doc1, hits give low values 1.03 | locus YGL253W, strain hxk2, hits give low values 1.04 | locus YHR013C, strain ard1, hits give low values 1.03 | locus YHR027C, strain rpn1, hits give low values 1.02 | locus YHR030C, strain SLT2, hits give low values 0.961 | locus YHR079C, strain IRE1, hits give low values 0.947 | locus YHR142W, strain chs7, hits give low values 1.05 | locus YJL092W, strain hpr5, hits give low values 1.04 | locus YJL095W, strain BCK1 (second series), hits give low values 1.03 | locus YJL095W, strain BCK1, hits give low values 0.973 | locus YJL115W, strain asf1, hits give low values 1.04 | locus YJL129C, strain trk1, hits give low values 1.06 | locus YJL154C, strain vps35, hits give low values 1.03 | locus YJL164C, strain tpk1, hits give low values 1.03 | locus YJL166W, strain qcr8, hits give low values 1.03 | locus YJL187C, strain SWE1, hits give low values 1.02 | locus YJR066W, strain TOR1, hits give low values 0.973 | locus YKL160W, strain elf1, hits give low values 1.04 | locus YKR026C, strain gcn3, hits give low values 1.04 | locus YKR091W, strain srl3, hits give low values 1.02 | locus YLL001W, strain dnm1, hits give low values 1.03 | locus YLL026W, hits give low values 1.02 | locus YLL041C, strain sdh2, hits give low values 1.02 | locus YLR027C, strain aat2, hits give low values 1.03 | locus YLR113W, strain HOG1, hits give low values 0.934 | locus YLR221C, strain rsa3, hits give low values 1.03 | locus YLR258W, strain gsy2, hits give low values 1.03 | locus YLR262C, strain YPT6 (second series), hits give low values 1.07 | locus YLR320W, strain mms22, hits give low values 1.03 | locus YLR342W, strain FKS1, hits give low values 1.03 | locus YLR357W, strain rsc2, hits give low values 1.04 | locus YLR370C, strain arc18, hits give low values 1.03 | locus YLR384C, strain iki3, hits give low values 1.02 | locus YML120C, strain ndi1, hits give low values 1.03 | locus YMR058W, strain fet3, hits give low values 1.04 | locus YMR125W, strain sto1, hits give low values 1.03 | locus YMR129W, hits give low values 1.03 | locus YMR205C, strain PFK2, hits give low values 1.04 | locus YMR231W, strain pep5, hits give low values 1.03 | locus YNL071W, strain lat1, hits give low values 1.03 | locus YNL183C, strain NPR1, hits give low values 0.925 | locus YNL209W, strain ssb2, hits give low values 1.03 | locus YNL248C, strain rpa49, hits give low values 1.03 | locus YNL322C, strain KRE1 (second series), hits give low values 1.02 | locus YNR049C, strain mso1, hits give low values 1.03 | locus YOR001W, strain rrp6, hits give low values 1.02 | locus YOR070C, strain gyp1, hits give low values 1.02 | locus YOR080W, strain dia2, hits give low values 1.02 | locus YOR083W, strain WHI5, hits give low values 1.03 | locus YOR106W, strain vam3, hits give low values 1.06 | locus YOR231W, strain MKK1, hits give low values 0.957 | locus YOR265W, strain rbl2, hits give low values 1.02 | locus YOR270C, strain vph1, hits give low values 1.03 | locus YOR290C, strain snf2, hits give low values 0.999 | locus YPL051W, strain arl3, hits give low values 1.03 | locus YPL078C, strain atp4, hits give low values 1.04 | locus YPL106C, strain sse1, hits give low values 1.05 | locus YPL240C, strain hsp82, hits give low values 1.02 | locus YPL256C, strain CLN2, hits give low values 0.958
